A selection: hits, their analogues and other compounds. The true share with any hit is near 3.5%.
TEAD-YAP inh = TEAD-YAP interaction inhibition; HEK-TIYL cells, TEAD-Gal4/YAP UAS-luciferase luminescence; 640,000 tested, 1.4% active; inhibition, % at 9.12 µM; AID 1259422; in the data active = inhibition above about 32%;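 also: 0% = median of test compound wells and 100% = reference inhibitor wells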
GPR151 ag = human GPR151 activation; Q8TDV0; PathHunter beta-arrestin GPR151 cells, luminescence; activation, % at 11.2 µM; 650,000 tested, 1% active; AID 1508602; in the data active = activation above about 4.9%;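 also: 0% = median of compound wells and 100% = cells with positive control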
FBW7 act = human FBW7 E3 ligase activation, primary screen | 650,000 tested, 0.13% active | normalized activity (activation), % at 26.1 µM | Q969H0 | AID 1259310 | AlphaScreen FBW7–phospho-cyclin E peptide binding, activator screen; in the data active = normalized activity above about 1.9%;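 also: purified mutant Fbw7 with reduced substrate affinity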
Target sequence (Q969H0 whole entry, looked up): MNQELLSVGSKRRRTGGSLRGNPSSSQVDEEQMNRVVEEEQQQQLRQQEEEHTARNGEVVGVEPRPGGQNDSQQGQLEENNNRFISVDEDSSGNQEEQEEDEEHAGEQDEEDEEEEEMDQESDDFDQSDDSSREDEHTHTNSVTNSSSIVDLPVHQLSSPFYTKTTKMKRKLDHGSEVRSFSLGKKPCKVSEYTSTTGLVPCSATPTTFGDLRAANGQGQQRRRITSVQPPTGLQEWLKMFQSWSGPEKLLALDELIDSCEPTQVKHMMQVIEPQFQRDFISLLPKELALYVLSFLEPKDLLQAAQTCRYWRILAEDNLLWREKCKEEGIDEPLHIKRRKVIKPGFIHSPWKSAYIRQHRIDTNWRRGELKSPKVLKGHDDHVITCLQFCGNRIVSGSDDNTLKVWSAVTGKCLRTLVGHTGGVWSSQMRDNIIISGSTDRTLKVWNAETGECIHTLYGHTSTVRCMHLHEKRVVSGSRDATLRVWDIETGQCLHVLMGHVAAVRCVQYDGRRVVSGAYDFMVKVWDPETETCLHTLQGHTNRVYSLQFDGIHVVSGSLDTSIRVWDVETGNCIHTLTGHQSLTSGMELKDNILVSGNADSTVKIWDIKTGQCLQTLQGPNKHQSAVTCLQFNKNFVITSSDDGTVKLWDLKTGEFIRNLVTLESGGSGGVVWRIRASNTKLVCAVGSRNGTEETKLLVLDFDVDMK
MITF inh = inhibitors of human MITF | O75030 | AlphaScreen MITF homodimerization, bead proximity signal | inhibition, % at 2.6 µM | 650,000 tested, 0.91% active; in the data active = inhibition above about 50%;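 also: 0% = vehicle wells with protein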
MITF confirm = human MITF inhibition, confirmation | shares compounds with MITF inh | AlphaScreen MITF homodimerization, biotin/His-MITF beads | inhibition, % at 2.6 µM | 4,700 tested, 16% active;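 active = inhibition above a cutoff derived from the DMSO control wells, cut at about 28% in these data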;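 also: 0% = MITF dimer wells with DMSO only; inhibitors lower the bead chemiluminescence by keeping MITF from dimerizing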
AlphaScreen DR = optically interferes with AlphaScreen signal in dose response; shares compounds with MITF inh; AlphaScreen optical interference counterscreen, cell-free; IC50, µM; 480 tested, 6% active; AID 1259373; call rule not given here
AS interf ctr = AlphaScreen optical interference, counter-screen | inhibition, % at 2.6 µM | shares compounds with MITF inh | 4,700 tested, 7.6% active | LysRS AlphaScreen counterscreen, signal interference, triplicate | AID 1259376;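 active = inhibition above a cutoff derived from the DMSO control wells, cut at about 30% in these data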
Starred values were filed as active, the others as inactive; x = no result given.

SMILES	TEAD-YAP inh	GPR151 ag	FBW7 act	MITF inh	MITF confirm	AS interf ctr	others
COc1ccc(OC)c(/C=C/C(=O)NCCN2CCC(N(C)C3CCCCC3C)CC2)c1 (centres undefined)	2	-1	0	52*	-1	14
Cc1ccc(C2=NS(=O)(=O)N(C)C(C(=O)N3CCC(C)C4CCCCC43)=C2)cc1 (centres undefined)	6	3	0	6	x	x
O=C(OC1CCOC1=O)c1cc(-c2ccco2)nc2ccccc12 (centres undefined)	-11	0	0	75*	76*	3	AlphaScreen DR=>7.2
O=C1/C(=C/c2ccc(-c3ccc(F)cc3F)o2)Sc2ccccc21	-3	1	0	15	x	x
Cc1ccc(C(C)(C)C)c(OCCOCCn2cncn2)c1	9	1	0	78*	0	5
O=C1NC(c2cc(I)ccc2Cl)=N/C1=C/c1cc2c(cc1Cl)OCO2	0	-1	0	9	x	x
O=C(CNC1CCCCC1)Nc1ccc(C(=O)N2CCCCC2)cc1	0	0	0	53*	7	14
CSc1ccc(CN2CCN(C(=O)c3ccc(F)cc3)CC2)cc1	44*	-1	1	55*	7	12
CCc1ccc(CN2CCN(C(=O)c3ccco3)CC2)cc1	-18	1	0	51*	5	10
O=C(NC1CC1)c1ccc(-c2nc(NCc3cccc(C(F)(F)F)c3)c3ncn(-c4ccsc4)c3n2)cc1	8	1	0	6	x	x
CCCn1ncc(CN2CCN(CC3CCCCC3)C(CCO)C2)c1C (centres undefined)	1	1	0	1	x	x
CCCCN(CC)c1ncnc2sc(C)c(C)c12	0	0	0	51*	10	-2
CN(C)CCNCCCOc1ccccc1	11	-2	0	56*	5	16
COc1ccc(OC)c(NC(=O)c2sc(=S)n(-c3ccccc3)c2N)c1	-2	2	0	3	x	x
COc1ccc(CN2CCC(N3CCCC3)CC2)cc1	-2	0	0	52*	3	3
CN1CCCN(CC(=O)N2CCc3ccccc32)CC1	-4	1	-1	78*	4	5
COC(=O)c1c(NC(=O)Cn2nc([N+](=O)[O-])cc2C)sc2c1CCCC2	2	2	-1	-4	x	x
COc1ccc(N(C)S(=O)(=O)c2ccc3c(c2)oc(=O)n3C)cc1	3	1	0	20	x	x
O=C(CN1CCN(c2ccccc2F)CC1)NCCC1=CCCCC1	-6	0	0	68*	12	11
COC(=O)c1ccc2nc(-c3ccc(S(C)(=O)=O)cc3)cn2c1	-30	-2	0	2	x	x
CCOc1ccc(Nc2nc(C)[nH]c2[N+](=O)[O-])cc1	-7	2	0	-3	x	x
COc1ccc(C(=O)Nc2nc(-c3ccc(C(C)C)cc3)cs2)cc1	-2	0	0	7	x	x
CC(=O)c1ccc(N2CCN(C(=O)Cn3c(=O)oc4ccccc43)CC2)cc1	8	1	0	15	x	x
CCN(CC)CC(=O)Nc1ccc(OC)cc1	-9	-1	1	52*	28*	18	AlphaScreen DR=>6.5
CCOC(=O)C(=O)Nc1sc(C(=O)N2CCOCC2)c(C)c1C#N	-2	1	1	71*	-6	-2
SMILES	TEAD-YAP inh	GPR151 ag	FBW7 act	MITF inh	MITF confirm	AS interf ctr	others
N#Cc1nc(-c2ccc(Cl)cc2Cl)oc1N1CCN(C(=O)c2ccccc2F)CC1	10	0	0	1	x	x
CCOc1cc(C=O)ccc1OCCCCN1CCN(CC)CC1	10	2	0	71*	9	10
O=C(O)CNC(=O)CC1S/C(=N/N=C2\CSC(=O)N2)NC1=O (centres undefined)	3	3	0	88*	80*	100*
COc1ccc(-n2c(SC)nc3c(sc(=S)n3-c3ccccc3)c2=O)c(OC)c1	-7	-1	0	-11	x	x
CCOC(=O)c1cc(CC)sc1NC(=O)c1cc([N+](=O)[O-])ccc1Cl	6	3	0	60*	5	7
COc1cccc(CN2CCN(Cc3ccc(OC)c(Br)c3)CC2)c1	2	0	0	66*	13	9
CC1=CC(C)(C)N(C(=O)CNCCCN2CCOCC2)c2cc(C)ccc21	-1	-1	0	56*	6	17
CCCNC(=O)C1CCN(C(=O)N2CC(C)Oc3ccccc32)CC1 (centres undefined)	5	-2	0	-5	x	x
c1ccc(Oc2cccc(OCCCCN3CCNCC3)c2)cc1	-16	-1	0	77*	3	13
CC(=O)N1CCc2cc(Br)cc(S(=O)(=O)NC3CCCC3)c21	3	1	0	8	x	x
CCC(=O)Nc1ccc(C(=O)Nc2ccccc2C#N)cc1	-9	-1	0	51*	-10	-6
Cc1ccccc1CN1CCN(S(=O)(=O)c2ccc(Cl)cc2)CC1	-27	-1	0	53*	9	18
CCOc1cccc(C2C(C(=O)OC)=C(C)NC3=C2C(=O)CC(c2ccc(OC)c(OC)c2)C3)c1 (centres undefined)	-1	1	0	-3	x	x
O=C(c1ccccc1)N1CCN(CC2CC=CCC2)CC1 (centres undefined)	-4	-1	0	41	x	x
COc1ccc(C(=O)N2CCCC(c3ncncc3-c3ccncc3)C2)o1 (centres undefined)	0	1	0	4	x	x
NC(=O)c1ccccc1N=Cc1ccc(Br)s1	8	3	0	14	x	x
OC(CNCCNCC(O)COc1ccccc1)COc1ccccc1 (centres undefined)	7	-1	0	19	x	x
CC1CCN(Cc2nnnn2CCCC(=O)NCCc2cccc(Cl)c2)CC1	5	1	0	65*	0	13
Cc1ccc(-c2c(NCc3ccccn3)c(=O)c2=O)cc1	-18	3	0	17	x	x
C=CCc1cc(OC)ccc1OCCCN1CCCCC1	-1	3	1	26	x	x
Cc1ncc(CO)c(/C=N/NC(=S)Nc2cccc(S(=O)(=O)N(C)C)c2)c1O	4	0	0	68*	7	22
O=C(Nc1cc(Cl)cc(Cl)c1)c1cc(S(=O)(=O)O)ccc1F	-1	-4	0	-1	x	x
N#Cc1c(-c2ccco2)cc(-c2ccco2)nc1N	5	-1	-1	85*	73*	20	AlphaScreen DR=>6.5
CCOC(=O)c1ccc(COC(=O)c2ccc3ccccc3c2O)o1	-4	-1	1	15	x	x
N#CC(C#N)=CNc1ccc(Cl)cn1	2	3	0	9	x	x
Cc1cccc(C(=O)Nc2cccc(NC(=O)c3cccc(C)c3)c2)c1	-1	-1	0	5	x	x
CCN(CC(=O)Nc1ccc2c(c1)OCCO2)CC(=O)Nc1ccccc1C(F)(F)F	2	0	0	89*	14	15
COc1cccc(C(=O)N2CCN(Cc3ccc(C)cc3)CC2)c1	-5	0	1	58*	10	12
COc1cc(C=O)ccc1OC(=O)c1ccccc1	4	-2	0	-7	x	x

Screening results from PubChem.
